Results taken from PubChem BioAssay (NCATS).
Records with an inconclusive call do not appear. The source made the active and inactive calls. Calls come from the whole dose curve; as a rule, active = well fitted inhibition curve with a large enough effect; inconclusive = small, poorly fitted or top-dose-only effect; inactive = flat fitted curve, though single readings scatter.

Key:
[1] = qHTS profiling for inhibitors of Plasmodium falciparum proliferation (AID 504749);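 note: 0% = DMSO vehicle and full inhibition = artemisinin control; nearly all actives have a fitted effect of over 60% in size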; settings: P. falciparum in erythrocytes, SYBR Green DNA, 72 h, at 28.7 µM (top of the series)
Summary of the method: (§1)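 Each compound contacts P. falciparum-infected red blood cells for 72 h at 37 C; lysis buffer (Tris, EDTA, saponin, Triton X, SYBR Green I) is added and fluorescence measured next morning; values normalized to controls.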

3D7 = assay: as above; settings: P. falciparum in erythrocytes, SYBR Green DNA, 72 h; series mostly up to 28.7 µM
Summary of the method: as §1

7G8 = assay: as above; settings: P. falciparum in erythrocytes, SYBR Green DNA, 72 h; series mostly up to 28.7 µM
Summary of the method: as §1

AA1029 = assay: as above; settings: P. falciparum in erythrocytes, SYBR Green DNA, 72 h; series mostly up to 28.7 µM
Summary of the method: as §1

AS120 = assay: as above; settings: P. falciparum in erythrocytes, SYBR Green DNA, 72 h; series mostly up to 28.7 µM
Summary of the method: as §1

ATS189 = assay: as above; settings: P. falciparum in erythrocytes, SYBR Green DNA, 72 h; series mostly up to 28.7 µM
Summary of the method: as §1

ATS95 = assay: as above; settings: P. falciparum in erythrocytes, SYBR Green DNA, 72 h; series mostly up to 28.7 µM
Summary of the method: as §1

C2A = assay: as above; settings: P. falciparum in erythrocytes, SYBR Green DNA, 72 h; series mostly up to 28.7 µM
Summary of the method: as §1

CP185 = assay: as above; settings: P. falciparum in erythrocytes, SYBR Green DNA, 72 h; series mostly up to 28.7 µM
Summary of the method: as §1

CP191 = assay: as above; settings: P. falciparum in erythrocytes, SYBR Green DNA, 72 h; series mostly up to 28.7 µM
Summary of the method: as §1

CP192 = assay: as above; settings: P. falciparum in erythrocytes, SYBR Green DNA, 72 h; series mostly up to 28.7 µM
Summary of the method: as §1

CP194 = assay: as above; settings: P. falciparum in erythrocytes, SYBR Green DNA, 72 h; series mostly up to 28.7 µM
Summary of the method: as §1

CP201 = assay: as above; settings: P. falciparum in erythrocytes, SYBR Green DNA, 72 h; series mostly up to 28.7 µM
Summary of the method: as §1

CP203 = assay: as above; settings: P. falciparum in erythrocytes, SYBR Green DNA, 72 h; series mostly up to 28.7 µM
Summary of the method: as §1

CP211 = assay: as above; settings: P. falciparum in erythrocytes, SYBR Green DNA, 72 h; series mostly up to 28.7 µM
Summary of the method: as §1

CP215 = assay: as above; settings: P. falciparum in erythrocytes, SYBR Green DNA, 72 h; series mostly up to 28.7 µM
Summary of the method: as §1

CP217 = assay: as above; settings: P. falciparum in erythrocytes, SYBR Green DNA, 72 h; series mostly up to 28.7 µM
Summary of the method: as §1

CP237 = assay: as above; settings: P. falciparum in erythrocytes, SYBR Green DNA, 72 h; series mostly up to 28.7 µM
Summary of the method: as §1

CP238 = assay: as above; settings: P. falciparum in erythrocytes, SYBR Green DNA, 72 h; series mostly up to 28.7 µM
Summary of the method: as §1

CP247 = assay: as above; settings: P. falciparum in erythrocytes, SYBR Green DNA, 72 h; series mostly up to 28.7 µM
Summary of the method: as §1

C=CC(C)(O)CC/C=C(\C)CCC=C(C)C (centres undefined)
inactive: activity, negative = inhibition ([1]; parasite line A) 2.76% | activity, negative = inhibition ([1]; parasite line B) -4.38% | Potency (3D7) | Potency (7G8) | Potency (AA1029) | Potency (AS120) | Potency (ATS189) | Potency (ATS95) | Potency (C2A) | Potency (CP185) | Potency (CP191) | Potency (CP192) | Potency (CP194) | Potency (CP201) | Potency (CP203) | Potency (CP211) | Potency (CP215) | Potency (CP217) | Potency (CP237) | Potency (CP238) | Potency (CP247)

S=C=Nc1ccc(N=C=S)cc1
inactive: activity, negative = inhibition ([1]; parasite line A) 10.9% | activity, negative = inhibition ([1]; parasite line B) 0.756% | Potency (3D7) | Potency (7G8) | Potency (AA1029) | Potency (AS120) | Potency (ATS189) | Potency (ATS95) | Potency (C2A) | Potency (CP185) | Potency (CP191) | Potency (CP192) | Potency (CP194) | Potency (CP201) | Potency (CP203) | Potency (CP211) | Potency (CP215) | Potency (CP217) | Potency (CP237) | Potency (CP238) | Potency (CP247)

NC(=O)C1c2ccccc2CCc2ccccc21
inactive: activity, negative = inhibition ([1]; parasite line A) -4.87% | activity, negative = inhibition ([1]; parasite line B) 8.64% | Potency (3D7) | Potency (7G8) | Potency (AA1029) | Potency (AS120) | Potency (ATS189) | Potency (ATS95) | Potency (C2A) | Potency (CP185) | Potency (CP191) | Potency (CP192) | Potency (CP194) | Potency (CP201) | Potency (CP203) | Potency (CP211) | Potency (CP215) | Potency (CP217) | Potency (CP237) | Potency (CP238)

OC[C@H]1O[C@@](CO)(O[C@H]2O[C@H](CO)[C@@H](O)[C@H](O)[C@H]2O)[C@@H](O)[C@@H]1O
inactive: activity, negative = inhibition ([1]; parasite line A) 11.2% | activity, negative = inhibition ([1]; parasite line B) -0.203% | Potency (3D7) | Potency (7G8) | Potency (AA1029) | Potency (AS120) | Potency (ATS189) | Potency (ATS95) | Potency (C2A) | Potency (CP185) | Potency (CP191) | Potency (CP192) | Potency (CP194) | Potency (CP201) | Potency (CP203) | Potency (CP211) | Potency (CP215) | Potency (CP217) | Potency (CP237) | Potency (CP238) | Potency (CP247)

CC(C)CCCC(C)NC(C)C (centres undefined)
inactive: activity, negative = inhibition ([1]; parasite line A) -16.1% | activity, negative = inhibition ([1]; parasite line B) -1.21% | Potency (3D7) | Potency (7G8) | Potency (AA1029) | Potency (AS120) | Potency (ATS189) | Potency (ATS95) | Potency (C2A) | Potency (CP185) | Potency (CP191) | Potency (CP192) | Potency (CP194) | Potency (CP201) | Potency (CP203) | Potency (CP211) | Potency (CP215) | Potency (CP217) | Potency (CP237) | Potency (CP238) | Potency (CP247)

COC1=C(OC)C(=O)C(C/C=C(\C)CC/C=C(\C)CC/C=C(\C)CC/C=C(\C)CC/C=C(\C)CC/C=C(\C)CC/C=C(\C)CC/C=C(\C)CC/C=C(\C)CCC=C(C)C)=C(C)C1=O
inactive: activity, negative = inhibition ([1]; parasite line A) -2.4% | activity, negative = inhibition ([1]; parasite line B) 5.89% | Potency (3D7) | Potency (7G8) | Potency (AA1029) | Potency (AS120) | Potency (ATS189) | Potency (ATS95) | Potency (C2A) | Potency (CP185) | Potency (CP191) | Potency (CP192) | Potency (CP194) | Potency (CP201) | Potency (CP203) | Potency (CP211) | Potency (CP215) | Potency (CP217) | Potency (CP237) | Potency (CP238) | Potency (CP247)

Cc1ncc(COP(=O)(O)O)c(CN)c1O
inactive: activity, negative = inhibition ([1]; parasite line A) -3.16% | activity, negative = inhibition ([1]; parasite line B) 3.16% | Potency (3D7) | Potency (7G8) | Potency (AA1029) | Potency (AS120) | Potency (ATS189) | Potency (ATS95) | Potency (C2A) | Potency (CP185) | Potency (CP191) | Potency (CP192) | Potency (CP194) | Potency (CP201) | Potency (CP203) | Potency (CP211) | Potency (CP215) | Potency (CP217) | Potency (CP237) | Potency (CP238)

O=C(/C=C/c1cccc(F)c1)NC1CC1
inactive: activity, negative = inhibition ([1]; parasite line A) -17.7% | activity, negative = inhibition ([1]; parasite line B) -9.61% | Potency (3D7) | Potency (7G8) | Potency (AA1029) | Potency (AS120) | Potency (ATS189) | Potency (ATS95) | Potency (C2A) | Potency (CP185) | Potency (CP191) | Potency (CP192) | Potency (CP194) | Potency (CP201) | Potency (CP203) | Potency (CP211) | Potency (CP215) | Potency (CP217) | Potency (CP237) | Potency (CP238) | Potency (CP247)

COc1ccc(C(=O)CCC(=O)O)c2ccccc12
inactive: activity, negative = inhibition ([1]; parasite line A) 16.4% | activity, negative = inhibition ([1]; parasite line B) 8.35% | Potency (3D7) | Potency (7G8) | Potency (AA1029) | Potency (AS120) | Potency (ATS189) | Potency (ATS95) | Potency (C2A) | Potency (CP185) | Potency (CP191) | Potency (CP192) | Potency (CP194) | Potency (CP201) | Potency (CP203) | Potency (CP211) | Potency (CP215) | Potency (CP217) | Potency (CP237) | Potency (CP238)

O=P(O)(O)OP(=O)(O)OP(=O)(O)O
inactive: activity, negative = inhibition ([1]; parasite line A) -4.84% | activity, negative = inhibition ([1]; parasite line B) 8.54% | Potency (3D7) | Potency (7G8) | Potency (AA1029) | Potency (AS120) | Potency (ATS189) | Potency (ATS95) | Potency (C2A) | Potency (CP185) | Potency (CP191) | Potency (CP192) | Potency (CP194) | Potency (CP201) | Potency (CP203) | Potency (CP211) | Potency (CP215) | Potency (CP217) | Potency (CP237) | Potency (CP238) | Potency (CP247)

CC(=O)Oc1cccc(C(=O)O)c1OC(C)=O
inactive: activity, negative = inhibition ([1]; parasite line A) 7.04% | activity, negative = inhibition ([1]; parasite line B) 3.67% | Potency (3D7) | Potency (7G8) | Potency (AA1029) | Potency (AS120) | Potency (ATS189) | Potency (ATS95) | Potency (C2A) | Potency (CP185) | Potency (CP191) | Potency (CP192) | Potency (CP194) | Potency (CP201) | Potency (CP203) | Potency (CP211) | Potency (CP215) | Potency (CP217) | Potency (CP237) | Potency (CP238) | Potency (CP247)

[O]=[Bi][O][Bi]=[O]
inactive: activity, negative = inhibition ([1]; parasite line A) 0.672% | activity, negative = inhibition ([1]; parasite line B) 4.28% | Potency (3D7) | Potency (7G8) | Potency (AA1029) | Potency (AS120) | Potency (ATS189) | Potency (ATS95) | Potency (C2A) | Potency (CP185) | Potency (CP191) | Potency (CP192) | Potency (CP194) | Potency (CP201) | Potency (CP203) | Potency (CP211) | Potency (CP215) | Potency (CP217) | Potency (CP237) | Potency (CP238) | Potency (CP247)
